These results are taken from the supplement of paper PMC8975748.

Counter-ions that a name gives are not always drawn.

The assay concerns Saccharomyces cerevisiae BY4741 SeMeCo community. Briefly: z-score of subpopulation abundance vs DMSO median, subpopulation auxotrophic for HUM; higher = larger share of this subpopulation than in DMSO controls. The following applies: 10 µM; 24 h; SM minimal medium; subpopulation (auxotrophy): HUM. On the procedure: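 Fluorescent four-plasmid SeMeCo (self-establishing metabolically cooperating S. cerevisiae BY4741 community; plasmids pH-mRuby2, pL-mWasabi, pU-eCFP, pM-TagRFP657) was grown 24 h in minimal SM medium with each Selleck FDA-approved drug at 10 µM in 384-well plates. Cells were fixed and imaged by high-content confocal microscopy. For each auxotrophic subpopulation (and the prototroph), a z-score gives the deviation from the DMSO vehicle-control population median.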
For `CC(C)C(=O)Oc1ccc(CO)cc1[C@H](CCN(C(C)C)C(C)C)c1ccccc1` [Fesoterodine Fumarate], the “z-score of subpopulation abundance” value is -0.72. For `N/C(=N\N=C\c1ccc(Cl)cc1)N/N=C/c1ccc(Cl)cc1` [Robenidine Hydrochoride] the value was 11.9; for `COc1c(N2C[C@@H]3CCCN[C@@H]3C2)c(F)cc2c(=O)c(C(=O)O)cn(C3CC3)c12` [Moxifloxacin HCl], 0.22; for `O=C1NC(=O)C(c2ccccc2)(c2ccccc2)N1` [Phenytoin], 0.18. In the case of `Cc1c(C(N)=O)cc([N+](=O)[O-])cc1[N+](=O)[O-]` [Dinitolmide] it was -0.56. In the case of `C[C@]1(COc2ccc(N3CCC(Oc4ccc(OC(F)(F)F)cc4)CC3)cc2)Cn2cc([N+](=O)[O-])nc2O1` [Delamanid] it was -0.19; in that of `CCC(=O)Oc1ccc2c(c1)CCC1C2CCC2(C)C(OC(=O)CC)CCC12` (stereo not drawn) [Estradiol dipropionate(17-Beta-Estradiol-3,17-Dipropionate)], -0.16; in that of `C=C1CCC2C(C)(CO)C(O)CCC2(C)C1CC=C1C=COC1=O` (stereo not given) [Dehydroandrographolide], 0.26.

As for `O=C1NCC2(CCN(CCc3ccccc3)CC2)O1` [Fenspiride HCl], the “z-score of subpopulation abundance” value is -0.64. In the case of `OCCN1CCN(CC/C=C2/c3ccccc3Sc3ccc(C(F)(F)F)cc32)CC1` [Flupenthixol dihydrochloride], the “z-score of subpopulation abundance” value is -0.33. `O=C1CCc2ccc(OCCCCN3CCN(c4cccc(Cl)c4Cl)CC3)cc2N1` [Aripiprazole]: the “z-score of subpopulation abundance” value was 0.36. For `C[C@@H]1O[C@@H]1P(=O)(O)O` [Fosfomycin Disodium] the value was -0.19; for `Cc1ccccc1C(OCCN(C)C)c1ccccc1` (stereo not given) [Orphenadrine Citrate], -0.13; for `COCCCN1CCC(NC(=O)c2cc(Cl)c(N)c3c2OCC3)CC1` [Prucalopride], 0.36.

For the molecule `OCCN1CCN(CCCN2c3ccccc3Sc3ccc(C(F)(F)F)cc32)CC1` [Fluphenazine dihydrochloride], the “z-score of subpopulation abundance” value is -0.44. With `O=C(O)C[C@H](O)C[C@H](O)/C=C/c1c(C2CC2)nc2ccccc2c1-c1ccc(F)cc1` [Pitavastatin Calcium], the “z-score of subpopulation abundance” value is 3.37. In the case of `O=c1[nH]cnc2c1ncn2[C@@H]1O[C@H](CO)[C@@H](O)[C@H]1O` [Isoprinosine] it was -0.24; in that of `Cc1ccc(S(=O)(=O)NC(=O)NN2CC3CCCC3C2)cc1` (stereo not given) [Gliclazide], -0.04; in that of `OCCN(CCO)c1nc(N2CCCCC2)c2nc(N(CCO)CCO)nc(N3CCCCC3)c2n1` [Dipyridamole], -6.13. As to `CC[C@@H]([C@H](C)O)n1ncn(-c2ccc(N3CCN(c4ccc(OC[C@@H]5CO[C@@](Cn6cncn6)(c6ccc(F)cc6F)C5)cc4)CC3)cc2)c1=O` [Posaconazole], the “z-score of subpopulation abundance” value is 11.8.

`CCCNC(C)C(=O)Nc1ccccc1C` (stereo not given) [Prilocaine]: the “z-score of subpopulation abundance” value is -0.22. For `CS(=O)(=O)c1ccc([C@@H](O)[C@@H](CO)NC(=O)C(Cl)Cl)cc1` [Thiamphenicol] the value was -0.08.

Take `CC(C)(O/N=C(\C(=O)N[C@@H]1C(=O)N2C(C(=O)[O-])=C(C[n+]3ccccc3)CS[C@H]12)c1csc(N)n1)C(=O)O` [Ceftazidime]: the “z-score of subpopulation abundance” value stood at 0.14.

Turning to `O=C(O)Cc1ccccc1Nc1c(Cl)cccc1Cl` [Diclofenac Diethylamine], the “z-score of subpopulation abundance” value is -1.96. In the case of `CCC(C)(C)C(=O)O[C@H]1C[C@@H](C)C=C2C=C[C@H](C)[C@H](CC[C@@H]3C[C@@H](O)CC(=O)O3)[C@H]21` [Simvastatin] it was 1.9; in that of `Clc1ccc(COC(Cn2ccnc2)c2ccc(Cl)cc2Cl)cc1` (stereo not given) [Econazole], 4.19.

For `CCCN[C@H]1CCc2nc(N)sc2C1` [Pramipexole], the “z-score of subpopulation abundance” value was 0.71.

On to `COC(=O)Nc1nc2cc(Sc3ccccc3)ccc2[nH]1` [Fenbendazole], for which the “z-score of subpopulation abundance” value worked out at 0.36. As for `CCOC(=O)OC(C)OC1=C(C(=O)Nc2ccccn2)N(C)S(=O)(=O)c2ccccc21` (stereo not given) [Ampiroxicam], the “z-score of subpopulation abundance” value is -0.48. In the case of `CC[C@H]1OC(=O)[C@H](C)[C@@H](O[C@H]2C[C@@](C)(OC)[C@@H](O)[C@H](C)O2)[C@H](C)[C@@H](O[C@@H]2O[C@H](C)C[C@H](N(C)C)[C@H]2O)[C@](C)(O)C[C@@H](C)C(=O)[C@H](C)[C@@H](O)[C@]1(C)O` [Erythromycin] it was -0.16. For `CC1(C)S[C@@H]2[C@H](NC(=O)[C@H](C(=O)O)c3ccsc3)C(=O)N2[C@H]1C(=O)O` [Ticarcillin sodium] the value was 0.83.

Regarding `Cc1c(S(=O)(=O)O)oc2c1C(=O)C(=O)c1c-2ccc2c1CCCC2(C)C` [Tanshinone IIA sulfonate (sodium)], the “z-score of subpopulation abundance” value is 0.71.

With `Nc1ccc(S(=O)(=O)Nc2ncccn2)cc1` [Sulfadiazine], the “z-score of subpopulation abundance” value is -0.05. For `Cc1cc(O)cc(C)c1Cl` [Chloroxylenol] the value was 0.68. In the case of `CCn1cc(C(=O)O)c(=O)c2cc(F)c(N3CCNC(C)C3)c(F)c21` (stereo not given) [Lomefloxacin HCl] it was 0.66. In the case of `C/C=C\c1ccc(O)c(OC)c1` [Isoeugenol] it was 0.5; in that of `COCCOC(=O)C1=C(C)NC(C)=C(C(=O)OC/C=C/c2ccccc2)C1c1cccc([N+](=O)[O-])c1` (stereo not given) [Cilnidipine], 0.37; in that of `O=C(N[C@H](CO)[C@H](O)c1ccc([N+](=O)[O-])cc1)C(Cl)Cl` [Chloramphenicol], 0.42. With `COc1ncnc(NS(=O)(=O)c2ccc(N)cc2)c1OC` [Sulfadoxine], the “z-score of subpopulation abundance” value was 1.04. In the case of `COc1cc(O)c(C(=O)Nc2nc(C(=O)NCCN(C(C)C)C(C)C)cs2)cc1OC` [Acotiamide hydrochloride] it was 0.54.
